Here are results for 54 sequences from publication PMC10726135, “HNF4α isoforms regulate the circadian balance between carbohydrate and lipid metabolism in the liver”.

In all, about 18,000 sequences were measured (“log2 normalized intensity”: median about 0.39, highest 2% from about 6.6 on). What follows is part of a selection rich in the highest values, with near analogues and random picks from the rest.

For the test, the target named is T1, HNF4alpha2 (COS-7 nuclear extract) (Homo sapiens, UniProt P41235 1-474).
T1 sequence: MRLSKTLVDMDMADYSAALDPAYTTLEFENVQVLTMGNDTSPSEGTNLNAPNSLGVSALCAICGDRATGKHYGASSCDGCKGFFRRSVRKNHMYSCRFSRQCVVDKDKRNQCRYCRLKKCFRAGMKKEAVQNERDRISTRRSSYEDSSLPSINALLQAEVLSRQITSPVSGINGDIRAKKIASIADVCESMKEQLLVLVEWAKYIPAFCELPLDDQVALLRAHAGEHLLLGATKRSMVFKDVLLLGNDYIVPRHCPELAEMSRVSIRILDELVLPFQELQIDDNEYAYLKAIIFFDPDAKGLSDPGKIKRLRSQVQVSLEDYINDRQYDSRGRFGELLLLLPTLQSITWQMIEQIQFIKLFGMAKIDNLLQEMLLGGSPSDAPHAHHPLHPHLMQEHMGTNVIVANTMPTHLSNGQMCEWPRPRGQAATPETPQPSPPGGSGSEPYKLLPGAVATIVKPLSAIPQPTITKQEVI
Nature of the test: protein-binding microarray; COS-7 nuclear extract on double-stranded Agilent 4x180k PBM; binding buffer, salt, pH and temperature not given in the material; high values mean tight binding. The following applies: chain copies: 2; label: 3' end of strand 1 on the slide; dsDNA, one strand shown. The method in brief: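 COS-7 cells were transiently transfected by CaPO4 with an expression vector for a human HNF4α isoform, and nuclear extracts were prepared from them. The extracts were applied to a custom Agilent SurePrint G3 4x180k array of double-stranded ~60-nt oligonucleotides, with ~44,000 test sequences spotted in quadruplicate. An Agilent G2565CA scanner imaged bound HNF4α at 2-µm resolution. Binding signal is the background-corrected, normalized gProcessedSignal from Agilent software.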
Consider “GACTCAGAAAAATATGTGGACTTCAAAGGTGCCTAGGGAGATTAGAGTATCGGTCGA”, for which the binding signal is 1.29 log2 normalized intensity.

Consider “TTTAAAAACTTATCTTGTGACCTTTGACTCGCCTAGGGAGATTAGAGTATCGGTCGA”, for which the binding signal worked out at 8.33 log2 normalized intensity.

As for “GCAGTTCCTGATCTTTGACCTGGAGCATGAGCCTAGGGAGATTAGAGTATCGGTCGA”, the binding signal came out at 4.61 log2 normalized intensity.

As for “CAGCAACACTCTACTACTTGACCTTTGAAAGCCTAGGGAGATTAGAGTATCGGTCGA”, the binding signal stood at 6.06 log2 normalized intensity.

Regarding “AGATAGTGACGGAGGTGACCTTTGGTTGTCGCCTAGGGAGATTAGAGTATCGGTCGA”, the binding signal was 5.52 log2 normalized intensity.

As for “AATCATGGGCCCACAGATGATCAAAGGTCAGCCTAGGGAGATTAGAGTATCGGTCGA”, the binding signal is 7.06 log2 normalized intensity.

With “AGAGCTCAGAAGCCACCAGTGCAAATATAAGCCTAGGGAGATTAGAGTATCGGTCGA”, the binding signal is -0.972 log2 normalized intensity.

Regarding “GGCATGGGAAGCAGTGAGGGTGGGTTCAAAGCCTAGGGAGATTAGAGTATCGGTCGA”, the binding signal was determined as 0.803 log2 normalized intensity.

With “CTGTACACTTACAAGTGTACAAAGGTCACTGCCTAGGGAGATTAGAGTATCGGTCGA”, the binding signal came to 7.61 log2 normalized intensity.

With “CAGTTTGACCTTTGCATTCTTACCCAAGCCGCCTAGGGAGATTAGAGTATCGGTCGA”, the binding signal turned out to be 4.4 log2 normalized intensity.

For the sequence “AATACGACCTTTGGACAGGGTGACGTCATTGCCTAGGGAGATTAGAGTATCGGTCGA”, the binding signal was 6.27 log2 normalized intensity.

As for “AATTCATCTCTAAGCTACTGAAAATGACCTGCCTAGGGAGATTAGAGTATCGGTCGA”, the binding signal was 3.39 log2 normalized intensity.

In the case of “TCTGATCCCAATTTATCTTTCCAGATTGTTGCCTAGGGAGATTAGAGTATCGGTCGA”, the binding signal is 0.501 log2 normalized intensity.

On to “GAGCGCTTTGAGGCCTATGGCGAAAAAGGAGCCTAGGGAGATTAGAGTATCGGTCGA”, for which the binding signal came to -0.829 log2 normalized intensity.

As for “GACTGACCTTTGATCATTTGAGGGTGACACGCCTAGGGAGATTAGAGTATCGGTCGA”, the binding signal is 5.65 log2 normalized intensity.

Turning to “ATTGGCCCTTTGACCTTTAATCAAGGGCTGGCCTAGGGAGATTAGAGTATCGGTCGA”, the binding signal is 5.08 log2 normalized intensity.

For the sequence “GACTGTCTTAGGAAAGAACAGGTCAAAGGTGCCTAGGGAGATTAGAGTATCGGTCGA”, the binding signal is 3.91 log2 normalized intensity.

In the case of “CTGGACTATGCCTTGAACTTTAAGGCACCTGCCTAGGGAGATTAGAGTATCGGTCGA”, the binding signal turned out to be 1.07 log2 normalized intensity.

As to “CTGCAAAGAAGTCAAACTTTGGACCCACTGGCCTAGGGAGATTAGAGTATCGGTCGA”, the binding signal was 5.97 log2 normalized intensity.

Take “CAGGGAGCCCTTATATCCACATGGGTCCAAGCCTAGGGAGATTAGAGTATCGGTCGA”: the binding signal came to 2.29 log2 normalized intensity.

For the sequence “CAGTCTAGAATCTGCAGCCCCTTTTGGAATGCCTAGGGAGATTAGAGTATCGGTCGA”, the binding signal is 2.02 log2 normalized intensity.

As for “ACTTTGGAACTCAGTTAATGTACAGAGTATGCCTAGGGAGATTAGAGTATCGGTCGA”, the binding signal is 0.375 log2 normalized intensity.

“ATCCTTCTTGACCAGGCAAGCTTGACCTTTGCCTAGGGAGATTAGAGTATCGGTCGA”: the binding signal is 7.07 log2 normalized intensity.

For “GCTGCCGCAGATCCCCGCTCCCCTCCCCCAGCCTAGGGAGATTAGAGTATCGGTCGA”, the binding signal was found to be 6.45 log2 normalized intensity.

For the sequence “AGTCTTGAGTCCCAAAGTCCAAAGGCAGTCGCCTAGGGAGATTAGAGTATCGGTCGA”, the binding signal is 2.83 log2 normalized intensity.

On to “CTGTGCTGCCCTTTGCCCTTTGGGAAGGGGGCCTAGGGAGATTAGAGTATCGGTCGA”, for which the binding signal came to 5.8 log2 normalized intensity.

In the case of “AGTTGGAAAATATTTCTCTGAACTTTGACCGCCTAGGGAGATTAGAGTATCGGTCGA”, the binding signal amounted to 8.41 log2 normalized intensity.

Take “TCCCTTCCCCCCTCCTCATTGAGAGTTTTAGCCTAGGGAGATTAGAGTATCGGTCGA”: the binding signal came out at 4.2 log2 normalized intensity.

“GATTGACTCAGGCATTCTGACCTTTGTCTCGCCTAGGGAGATTAGAGTATCGGTCGA”: the binding signal is 7.05 log2 normalized intensity.

Take “TTCTGGTCAAAGGTCAATGAAGCTCTTGCTGCCTAGGGAGATTAGAGTATCGGTCGA”: the binding signal was 5.65 log2 normalized intensity.

As to “CCTGCATATCCTGACTGCTGACCTTTAAGCGCCTAGGGAGATTAGAGTATCGGTCGA”, the binding signal was found to be 4.85 log2 normalized intensity.

For the sequence “TTGAACACCACAAGTTTGAACTGCACAGGCGCCTAGGGAGATTAGAGTATCGGTCGA”, the binding signal was -0.333 log2 normalized intensity.

“GAGCACTCATTCCTATTCGGTGCTGACCTTGCCTAGGGAGATTAGAGTATCGGTCGA”: the binding signal was found to be 3.47 log2 normalized intensity.

For “ATGCCCCATGGTAAGAACTACAGTTGACCTGCCTAGGGAGATTAGAGTATCGGTCGA”, the binding signal was 4.18 log2 normalized intensity.

Consider “CTTTGGTATGGACTGATATTCAAACAGGTCGCCTAGGGAGATTAGAGTATCGGTCGA”, for which the binding signal is 1.31 log2 normalized intensity.

As for “GGTCTCCTTGCCCCACCCCCCACCCCAGAAGCCTAGGGAGATTAGAGTATCGGTCGA”, the binding signal was 6.86 log2 normalized intensity.

With “GTACTTTGTACATGGGAATAGACATTCCAGGCCTAGGGAGATTAGAGTATCGGTCGA”, the binding signal is 2.04 log2 normalized intensity.

Take “CGCTCTGAGTGACCTTTCACCCGCGCCCAGGCCTAGGGAGATTAGAGTATCGGTCGA”: the binding signal is 5.48 log2 normalized intensity.

For “AGTGCTGCATGCAAAAAGGCTGACCTTTGAGCCTAGGGAGATTAGAGTATCGGTCGA”, the binding signal amounted to 7.82 log2 normalized intensity.

As to “CCTCTGCACCCCACCAAGGACTGGACCACCGCCTAGGGAGATTAGAGTATCGGTCGA”, the binding signal was 2.34 log2 normalized intensity.

On to “TGAGTATCCAAAGGTCAGTGACAAATGTCAGCCTAGGGAGATTAGAGTATCGGTCGA”, for which the binding signal came to 3.65 log2 normalized intensity.

Consider “TGGTGGGGAATGCTAGGACTCATTCTCCCCGCCTAGGGAGATTAGAGTATCGGTCGA”, for which the binding signal was 0.442 log2 normalized intensity.

“AGTATATTGGCTTGGCTGTGTCCCTTGACCGCCTAGGGAGATTAGAGTATCGGTCGA”: the binding signal was found to be 3.04 log2 normalized intensity.

In the case of “CACTCAATGCAGCAGCATTGGACCCTCCCAGCCTAGGGAGATTAGAGTATCGGTCGA”, the binding signal came to 5.46 log2 normalized intensity.

With “TCTCGGTCAAACCTTTGACCCTTTATAATCGCCTAGGGAGATTAGAGTATCGGTCGA”, the binding signal worked out at 5.95 log2 normalized intensity.

As for “AAGACTTTGGACTTTGGACCTGAGGCTTTTGCCTAGGGAGATTAGAGTATCGGTCGA”, the binding signal came to 9.84 log2 normalized intensity.

For “CCACTCTCATGGTCAATATTTTCTTTGTGCGCCTAGGGAGATTAGAGTATCGGTCGA”, the binding signal is 1.63 log2 normalized intensity.

In the case of “CCTGTACCTAGAATTCTTTCACTCCCTTTTGCCTAGGGAGATTAGAGTATCGGTCGA”, the binding signal came to 1.12 log2 normalized intensity.

“GCGTGAGCCACCGCGCCCCGCCCCCAGTGCGCCTAGGGAGATTAGAGTATCGGTCGA”: the binding signal was determined as 5.65 log2 normalized intensity.

“CTCTGTGCTCCCAGTTCCCTCATTAGTAACGCCTAGGGAGATTAGAGTATCGGTCGA”: the binding signal came to 1.33 log2 normalized intensity.

“CTGCCAAAGCTCACAGATGTGGAATGAAACGCCTAGGGAGATTAGAGTATCGGTCGA”: the binding signal is -0.0699 log2 normalized intensity.

“AAAGCTGGCTGGCGGCTAGTGTACAGGTGAGCCTAGGGAGATTAGAGTATCGGTCGA”: the binding signal was determined as 1.06 log2 normalized intensity.

Turning to “GACATTCCTTCAGCGTGAACTTTGACATGAGCCTAGGGAGATTAGAGTATCGGTCGA”, the binding signal is 5.5 log2 normalized intensity.

In the case of “GCTGGTTGCCCCTTTGACCCTCGGGCCTCCGCCTAGGGAGATTAGAGTATCGGTCGA”, the binding signal was found to be 5.62 log2 normalized intensity.
